HGIII-sPLA2 inh = human group III sPLA2 inhibitors, primary screen, biochemical, QFRET, BODIPY PC-A2 liposome substrate | AID 743126, 2013 | inhibition, % at 12.2 µM | 370,000 tested, 0.56% active | Group 3 secretory phospholipase A2 (Homo sapiens), Q9NZ20 | QFRET BODIPY PC-A2 liposome hydrolysis, fluorescence;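 active = inhibition above mean plus 3 SD of compounds lying within the high and low control bounds, cut at about 19% in these data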;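 note: 0% = median of test compound wells and 100% = no enzyme DMSO wells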
Rtt109 Vps75 = inhibitors of C. albicans Rtt109/Vps75 HAT, primary screen, biochemical, ThioGlo CoA-SH fluorescence, plate reader | Histone acetyltransferase RTT109 (Candida albicans (strain SC5314 / ATCC MYA-2876)), … | purified Rtt109/Vps75, 4 h | inhibition, % at 34.9 µM | 330,000 tested, 0.16% active | AID 540336, 2011;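 active = inhibition of at least 50% in every replicate; inconclusive = best replicate reaches 50% inhibition but some replicates fall short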
ABHD5 PLIN5 PPI = ABHD5-PLIN5 interaction inhibitors, primary screen, cell lysate, split luciferase complementation, luminescence; Perilipin-5 (Homo sapiens) + 1-acylglycerol-3-phosphate O-acyltransferase ABHD5 (Homo …; Split G. princeps luciferase complementation, 4 h; inhibition, % at 4 µM; 360,000 tested, 0.78% active;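 active = inhibition above the mean inhibition across every tested compound plus 3 SD, cut at about 22% in these data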;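 note: 0% = DMSO only wells and the 100% control is not disclosed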
Cardio protect = cardioprotection against H2O2-induced cell death, primary screen, uHTS, H9c2 cells, ATPLite luminescence; H9c2 cardiomyocytes, H2O2 injury protection, 2 h; protection from H2O2 cell death, % at 20 µM; 360,000 tested, 0.63% active; AID 588492, 2011;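 active = compounds giving at least 50% protection of heart cells from peroxide-induced death in the single-dose screen, raw or plate-pattern-corrected value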;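 note: 0% = DMSO wells with peroxide and 100% = DMSO wells without peroxide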
DAGLB inhibitor = DAGLB lipase inhibitors, primary screen, biochemical, fluorescence, HTS; Diacylglycerol lipase-beta (Homo sapiens), Q8NCG7; HEK293T DAGLB membrane lysate, EnzChek fluorogenic substrate; inhibition, % at 5.17 µM; 340,000 tested, 0.059% active; in the data active = inhibition above about 34%;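 note: 0% = enzyme with vehicle and 100% = wells lacking enzyme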
Myeloid diff MLP = induction of myeloid progenitor differentiation, primary screen, cell-based, flow cytometry, MLPCN library; calls only at 10 µM; ER-HoxA9 myeloid progenitors, lysozyme-GFP differentiation; 360,000 tested, 1% active;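 active = normalized GFP-positive differentiation at or above the plate's own cutoff, the solvent-only control mean plus 3 SD; inconclusive = no clear call, values can overlap the other calls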;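 note: cells exposed to compound for four days before flow analysis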
ABHD5 PLIN5 conf = ABHD5-PLIN5 interaction inhibitors, confirmation, biochemical, luminescence. shares compounds with ABHD5 PLIN5 PPI. 2,200 tested, 67% active. AID 651612, 2012. inhibition, % at 4 µM; in the data active = inhibition above about 23%;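 note: 0% = DMSO vehicle wells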
HNF4 counter = HNF4 dimerization inhibitors, counter-screen for ABHD5-PLIN5 interaction inhibitor project, biochemical, split-luciferase complementation, luminescence | AID 651674, 2012 | 2,200 tested, 77% active | shares compounds with ABHD5 PLIN5 PPI | inhibition, % at 4 µM;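 active = mean inhibition across replicate wells exceeding the computed hit threshold, cut at about 13% in these data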;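 note: light from luciferase halves that rejoin when HNF4 fusion proteins dimerize; 0% = DMSO only wells and the 100% control is not given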
Target sequence (P41235 whole entry, looked up, the tested form may be a part): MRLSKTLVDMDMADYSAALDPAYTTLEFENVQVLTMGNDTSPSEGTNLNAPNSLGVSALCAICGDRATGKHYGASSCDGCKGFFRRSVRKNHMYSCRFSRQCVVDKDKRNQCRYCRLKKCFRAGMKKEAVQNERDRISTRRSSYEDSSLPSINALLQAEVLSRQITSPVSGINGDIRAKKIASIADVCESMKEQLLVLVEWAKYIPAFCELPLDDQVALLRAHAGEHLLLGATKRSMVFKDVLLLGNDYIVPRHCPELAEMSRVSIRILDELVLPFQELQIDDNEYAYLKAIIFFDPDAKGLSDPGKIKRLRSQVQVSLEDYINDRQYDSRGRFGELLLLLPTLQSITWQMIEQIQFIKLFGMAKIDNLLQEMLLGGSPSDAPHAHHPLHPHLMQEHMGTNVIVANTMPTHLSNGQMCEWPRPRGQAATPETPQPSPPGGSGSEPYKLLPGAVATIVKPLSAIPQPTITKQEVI
Numbers without * were called inactive; i = inactive; ? = inconclusive; / = no result shown; + = active, no number. Only some compounds are listed: those with a hit (about 2.9% of all), similar ones and a draw of the others.

SMILES	HGIII-sPLA2 inh	Rtt109 Vps75	ABHD5 PLIN5 PPI	Cardio protect	DAGLB inhibitor	Myeloid diff MLP	ABHD5 PLIN5 conf	HNF4 counter
O=C(c1ccccc1)C(CCC(CN1CCOCC1)C(=O)c1ccccc1)CN1CCOCC1 (stereo unspecified)	-4	4	58*	-19	1	i	46*	102*
CCOc1cc(C=C(C(=O)OC)C(=O)OC)ccc1OCc1ccc([N+](=O)[O-])cc1	0	8	66*	-30	10	i	96*	90*
CC1(C)CC(=O)/C(=C\c2cccc([N+](=O)[O-])c2)C(C)(C)N1	-1	-7	26*	-6	2	i	37*	44*
CC1CC(C)CN(CCCNC(=O)c2ccc3c(c2)NC(=O)C(N2CCCCC2)S3)C1 (stereo unspecified)	-2	9	2	0	0	i	/	/
O=C(/C=C/c1cccc([N+](=O)[O-])c1)c1ccc([N+](=O)[O-])o1	7	0	72*	-23	4	+	105*	111*
CC(=O)Cc1cc(O)c2ccccc2c1OC(=O)c1ccccc1	-70	4	67*	-16	-1	i	84*	54*
O=[N+]([O-])c1ccc(N2CCc3ccccc3C2)nc1	0	2	33*	6	-4	i	16	20*
Cc1ccc(/C=C/C(=O)Nc2cccnc2)o1	4	8	21	0	-6	i	/	/
CCc1cccc(C)c1NC(=O)CN(C)Cc1cccc(F)c1	-8	-4	-3	-4	-3	i	/	/
Cc1ccc(NC(=O)C(C)c2ccc(-c3ccccc3)c(F)c2)cc1 (stereo unspecified)	-17	-12	-4	-40	-12	i	/	/
CC(c1nc2ccccc2[nH]1)n1c(=O)c(-c2ccco2)nc2ccccc21 (stereo unspecified)	-6	/	52*	/	/	i	41*	12
C=CCn1c(=S)[nH]c2scc(-c3ccc(C)o3)c2c1=O	7	-3	32*	14	5	i	22	66*
O=C1CCN(Cc2ccccc2)CCN1[C@H](CO)c1ccccc1	2	6	1	1	-4	i	/	/
Cc1cccc(NC(=O)c2cnn3ccccc23)c1C	3	-14	-4	0	-1	/	/	/
O=C(NCC1CCN(c2ccc(S(=O)(=O)N3CCOCC3)cc2)CC1)c1ccc(Cl)cc1	-6	7	5	-23	-1	i	/	/
COc1ccccc1N1C(=O)S/C(=C\c2cccs2)C1=O	-2	6	-10	-1	-4	i	/	/
Clc1nssc1=Nc1ccc(Br)cc1	13	-2	24*	-37	1	i	23*	71*
CCCCC[C@H](O)/C=C/C1C(=O)C=C[C@H]1C/C=C\CCCC(=O)OC (stereo partly specified)	-11	-12	36*	1	9	i	45*	61*
Fc1cc(F)c(CSc2nnc(-c3cccnc3)n2Cc2ccccc2)cc1F	-3	/	/	/	/	/	/	/
COc1ccc(OC)c(C(c2c(O)nc(SC)[nH]c2=O)c2c(O)nc(SC)[nH]c2=O)c1	-2	-8	26*	6	-1	i	52*	49*
COc1ccc(-c2cc(=O)n(CCC#N)[nH]2)cc1	-1	-2	26*	-2	8	i	-11	-15
Cc1ccc(OCCNc2cc(N3CCN(CCO)CC3)ccc2[N+](=O)[O-])cc1C	-2	5	31*	3	0	i	5	14*
CCn1cc(C2Nc3ccccc3C(=O)N2O)c(C)n1 (stereo unspecified)	6	3	-2	1	2	i	/	/
O=C1CN(C(=O)COc2ccccc2Cl)c2ccccc2N1	4	-17	5	3	1	i	/	/
COc1ccccc1N=CC=C1OC(C)(C)C(C)(C)O1	-3	-4	37*	-1	-1	i	-5	10
SMILES	HGIII-sPLA2 inh	Rtt109 Vps75	ABHD5 PLIN5 PPI	Cardio protect	DAGLB inhibitor	Myeloid diff MLP	ABHD5 PLIN5 conf	HNF4 counter
CCCCNC1C(CC)C(CCC)C(C#N)(C#N)C1(C#N)C#N (stereo unspecified)	/	7	29*	4	7	/	64*	53*
COC(=O)[C@@]1(Cc2ccc(OC)cc2)[C@@H]2C(=CC(=O)[C@H]2CC(=O)C(=O)N2CCCC2)CN1C(=O)c1ccccc1	/	-1	33*	7	2	+	63*	49*
CC(C)(C)c1nn(-c2ccccc2)c2nc(Cl)c(C=O)cc12	/	-9	1	-2	-2	i	/	/
COc1ccc(NC(=O)C(c2ccc(OC)cc2)n2c(=O)c(-c3ccco3)nc3ccccc32)cc1 (stereo unspecified)	3	/	42*	/	/	i	39*	5
Cc1ccc(NC2=NCCCCC2)cc1	2	-4	1	14	0	i	/	/
COc1ccc(NS(=O)(=O)c2ccc3[nH]c(=O)[nH]c3c2)cc1OC	-1	-1	-6	2	-4	i	/	/
Cc1ccc(-c2nnn(CC(=O)N(CC(=O)NC(C)C)c3cnc4ccccc4c3)n2)o1	-8	2	8	-2	1	i	/	/
O=C(N/N=C/c1ccc(N2CCCCC2)o1)c1ccccc1[N+](=O)[O-]	-6	18	26*	-10	0	i	38*	66*
O=C(NNC(=O)c1cccs1)c1ccc(Cl)c(S(=O)(=O)N2CCCC2)c1	-10	-3	10	-4	2	i	/	/
Cc1cc(Cl)ccc1NC(=O)C1COc2ccccc2O1 (stereo unspecified)	1	-2	0	0	-9	i	/	/
CC(=O)Nc1ccc(NC(=O)COC(=O)/C(=C/c2ccccc2)n2nnnc2C)cc1	11	-1	40*	6	-1	i	52*	51*
C[C@@H]1CCN(C2CC2)S(=O)(=O)c2c(cccc2N2CCC[C@H]2CO)O1	3	/	/	/	/	/	/	/
COc1ccc(NCC(=O)N/N=C(\C)c2cc3ccccc3o2)cc1	6	3	2	-15	-1	i	/	/
O=C(Cc1cccs1)NCc1ccncc1	-3	-4	4	0	-2	i	/	/
COC(=O)c1c(C(=O)OC)c(-c2ccc(C(C)(C)C)cc2)n2c1CS(=O)C2 (stereo unspecified)	-2	-11	-2	6	3	i	/	/

Source: PubChem BioAssay
